From PubChem BioAssay
HIF-2a inh = HIF-2a reporter inhibitors, primary screen, luminescence, 786-0 RCC cells | 786-0 RCC cells HIF-2a reporter, luciferase luminescence, overnight | hit rate 0.72% among 360,000 | inhibition, % at 18.8 µM;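 active = inhibition of the luminescence signal of 40% or more relative to plate controls, in a single-dose primary screen at 18.75 µM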
CF NFkB block = inhibitors of PAF-induced NF-kB signaling, primary screen, cell-based, GFP fluorescence, uHTS; hit rate 0.86% among 360,000; inhibition, % at 5 µM; KKLEB NF-kB-GFP reporter, GFP fluorescence overnight; AID 588850, 2011;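 active = at least 50% inhibition at 5 µM, scaled per plate between neutral and stimulator controls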;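 note: PAF is a Pseudomonas aeruginosa culture filtrate used as stimulus; plate controls were PAF-stimulated DMSO wells for no effect and unstimulated DMSO wells for full effect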
PAX8 inh HTS = inhibitors of PAX8-driven TPO luciferase reporter, primary screen, RMG-I cells, single concentration; SteadyGlo, 24 h; inhibition, % at 12.6 µM; hit rate 1.2% among 360,000;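 active = mean replicate inhibition at least 60% with every replicate also reaching 60%; inconclusive = only one of the two criteria is met; inactive = mean below 60% and not all replicates reaching 60%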;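 note: luciferase light reporting Pax8 driven TPO promoter activity; plate controls were median of neutral control wells for no effect and mitoxantrone controls for full effect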
KKLEB tox = cytotoxicity in KKLEB CF airway cells, primary screen, cytotoxicity control for CF NF-kB inhibitor project, cell-based, uHTS, fluorescence assay plates | KKLEB CF airway cells viability, ATPlite luminescence, overnight; active compounds read low; cells stimulated with P. aeruginosa culture filtrate | activity change (cytotoxicity), % at 5 µM | hit rate 0.36% among 360,000 | AID 602141, 2011;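 active = corrected activity change at or below -50% at 5 µM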
EWS-Fli inh = EWS/Fli-driven NR0B1 reporter inhibitors, primary screen, A673 cells, NR0B1 luciferase, luminescence, MLPCN library; viability-normalised; inhibition, % at 12.6 µM; hit rate 0.67% among 350,000; AID 651661, 2012;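 active = mean inhibition of at least 50% after viability correction, with every replicate also passing that limit; inconclusive = mean reaches 50% but only one of two replicates passes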;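 note: firefly luciferase signal divided by Alamar Blue viability fluorescence both relative to DMSO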
An asterisk follows results filed as active; ? = inconclusive; nt = no result given. Compounds with a hit are over-represented: about 2.1% of the library has one in this group of screens.

SMILES | HIF-2a inh | CF NFkB block | PAX8 inh HTS | KKLEB tox | EWS-Fli inh
C[C@@H]1CN([C@H](C)CO)S(=O)(=O)c2ccc(C#Cc3cccc(F)c3)cc2O[C@@H]1CN(C)C(=O)NC1CCCCC1 | nt | nt | 82.5* | nt | 11.6
Cc1ccc(NC(=O)c2cc(C)nc3ccccc23)cc1 | -13.7 | -16.2 | 28.9 | 6.7 | -10.0
N#Cc1ccc(CSc2nnc(-c3ccccn3)n2-c2ccccc2)cc1 | 22.7 | -0.9 | nt | -3.1 | nt
CCCC#Cc1cnc2c(c1)C(=O)N([C@@H](C)CO)C[C@@H](C)[C@@H](CN(C)Cc1ccc(F)cc1)O2 | nt | nt | nt | nt | -0.1
C[C@H](CO)N1C[C@H](C)[C@@H](CN(C)C(=O)Nc2cccc3ccccc23)OCCCC[C@H](C)Oc2ccc(NC(=O)c3ccncc3)cc2C1=O | nt | nt | 81.7* | nt | 14.3
O=C(/C=C/c1ccccc1Cl)c1cccnc1 | 17.1 | -1.5 | nt | 6.8 | nt
CCOc1c(Br)cc(/C=C2/SC(=O)N(CC(=O)N3CCCC3)C2=O)cc1OC | -13.0 | -4.2 | 3.0 | -3.0 | nt
Cc1noc(C)c1S(=O)(=O)N(C)C[C@@H]1OCCCC[C@H](C)Oc2ccc(NS(=O)(=O)c3ccc(Cl)cc3)cc2C(=O)N([C@H](C)CO)C[C@@H]1C | nt | nt | 87.2* | nt | 12.5
O=C(c1ccccc1F)N1CC(=O)N2[C@@H](CO)[C@@H](c3ccc(C#Cc4ccc(F)cc4)cc3)[C@@H]2C1 | nt | nt | 108.2* | nt | -3.6
O=C(CCN1CCC(c2ccccc2)C1)c1ccc2c(c1)OCCO2 (stereo unspecified) | -5.2 | 28.7 | 76.3* | 28.0 | -3.4
O=C(NC1=C(Nc2ccc(Cl)cc2)C(=O)c2ccccc2C1=O)c1ccccc1 | 7.7 | 6.8 | 46.9 | -5.7 | -7.8
O=C(N/N=C/c1cccnc1)c1cccc(Br)c1 | -39.5 | 20.2 | -0.2 | -8.6 | -17.1
C[C@@H]1CN([C@H](C)CO)C(=O)c2cc(NC(=O)Cc3ccccc3)ccc2O[C@H]1CN(C)CC1CC1 | nt | nt | -5.1 | nt | -12.0
CCC(=O)N1C[C@@H](C)[C@@H](OC)CN(C)C(=O)c2cc(NC(=O)c3cnccn3)ccc2OC[C@H]1C | nt | nt | nt | nt | 0.8
COc1cccc2c1C(=O)C=C(C)C2=O | 9.4 | 57.7* | 28.1 | 6.2 | 23.8
O=C(O)c1ccc2noc(-c3ccccc3)c2c1 | -171.7 | 4.1 | nt | 14.1 | nt
COc1ccc(NC(=O)Nc2ccc3c(c2)C(=O)N([C@@H](C)CO)C[C@H](C)[C@H](CN(C)Cc2ccc4c(c2)OCO4)OCCCC[C@H](C)O3)cc1 | nt | nt | -0.7 | nt | 13.4
COc1cc(N2C(=O)C=CC2=O)ccc1N1C(=O)C=CC1=O | 84.5* | 78.4* | 115.4* | -32.2 | 60.4*
CCC(=O)OCOc1ccc(/C=C2/CCC(CN(C)C)C2=O)cc1 (stereo unspecified) | 92.6* | -4.0 | 36.6 | -2.1 | 9.5
COc1ccc(NC(=O)Nc2cccc3c2O[C@H](CN(C)S(=O)(=O)c2ccccc2)[C@H](C)CN([C@H](C)CO)C3=O)cc1 | nt | nt | -18.5 | nt | -10.3
O=C1CN(S(=O)(=O)Cc2ccccc2)C[C@@H]2[C@H](c3ccc(C#Cc4ccc(F)cc4)cc3)[C@H](CO)N12 | nt | nt | 80.2* | nt | -14.7
O=C(C1CCCC1)N1C[C@H]2[C@@H](c3ccccc31)[C@H](CO)N2C(=O)Nc1cccc(F)c1 | nt | nt | -0.3 | nt | -1.2
Cc1nc2c(o1)C(=O)c1ccccc1C2=Nc1ccccc1 | 8.0 | 88.6* | 10.4 | -84.3* | 1.6
C[C@@H]1CN([C@@H](C)CO)C(=O)c2cc(NC(=O)Nc3ccc4c(c3)OCO4)ccc2O[C@H]1CN(C)C(=O)Nc1ccc(C(F)(F)F)cc1 | nt | nt | 1.4 | nt | -62.5
COc1ccc(NC(=O)N(C)C[C@H]2OCc3ccccc3-c3ccccc3C(=O)N([C@H](C)CO)C[C@@H]2C)c(OC)c1 | nt | nt | nt | nt | -1.1
SMILES | HIF-2a inh | CF NFkB block | PAX8 inh HTS | KKLEB tox | EWS-Fli inh
O=C1CN(S(=O)(=O)Cc2ccccc2)C[C@@H]2[C@@H](c3ccc(C#CCC4CCCC4)cc3)[C@@H](CO)N12 | nt | nt | 98.6* | nt | -3.5
C[C@H](CO)N1C[C@H](C)[C@@H](CN(C)CC2CCCCC2)Oc2ccc(NS(=O)(=O)c3cn(C)cn3)cc2C1=O | nt | nt | nt | nt | -11.2
C[C@@H](NC(=O)[C@@H]1N[C@@H]2c3ccc(-c4ccncc4)c(=O)n3C[C@@H]2[C@H]1CO)c1ccccc1 | nt | nt | 4.5 | nt | 5.4
C/C(=N\NC(=O)c1ccccc1-n1cccc1)c1ccccn1 | -15.4 | -17.8 | 70.5* | -2.7 | 12.5
NCc1csc(Nc2ccc(C(=O)c3ccccc3)cc2)n1 | -13.2 | 34.1 | 34.2 | -6.6 | 51.7*
Cc1cccc2c(C(=O)O)cc(-c3cccnc3)nc12 | 18.0 | 2.2 | 66.4* | 2.7 | 2.1
C[C@@H]1CN([C@@H](C)CO)S(=O)(=O)c2ccc(C#Cc3ccc(F)cc3)cc2O[C@H]1CN(C)C(=O)CN(C)C | nt | nt | nt | nt | 58.7*
CCCCCCN(C(=O)CCCCCN1C(=O)NC(c2ccc(-c3ccccc3)cc2)C(C(=O)OCc2ccccc2)=C1C)C(C(=O)NCCCC)c1ccccc1 (stereo unspecified) | nt | nt | 32.1 | nt | 0.6
CC(=O)N(C1CC(C)C(C#N)(C#N)C1(C#N)C#N)N(C)C (stereo unspecified) | 46.1* | 6.2 | 74.9* | 0.5 | 36.0
CCCN(C)C[C@H]1OCCCC[C@@H](C)Oc2ccc(NS(=O)(=O)c3ccc(C)cc3)cc2C(=O)N([C@@H](C)CO)C[C@H]1C | nt | nt | 21.6 | nt | nt
O=C(N/N=C\c1c(O)ccc2ccccc12)c1ccc(Cn2cccn2)o1 | 12.1 | 10.5 | 67.3* | 10.7 | nt
O=C(C[C@H]1C=C[C@@H](NC(=O)Nc2ccc(C(F)(F)F)cc2)[C@@H](CO)O1)NCc1cccc(F)c1 | nt | nt | 12.0 | nt | -9.4
COc1ccc(-c2nc(N/N=C(\C)c3ccc(O)cc3)c3ccccc3n2)cc1 | -186.0 | 56.2* | -122.3 | -21.4 | -61.7
COC(=O)C1=C(C(=O)OC)[C@@H]2N(C)c3ccc(OC)cc3[C@@]23C[C@@H](C(=O)OC)N(C(=O)c2cccs2)C3=N1 | 5.5 | 54.4* | nt | 0.1 | nt
C[C@@H]1CN([C@H](C)CO)C(=O)Cc2cc(NS(=O)(=O)c3ccccc3)ccc2O[C@@H]1CN(C)S(=O)(=O)c1ccc(Cl)cc1 | nt | nt | 103.6* | nt | 19.4
Cc1cc(-n2c(C)cc(C(=O)CSc3nnc4sc5ccccc5n34)c2C)no1 | -16.7 | -6.7 | nt | 4.7 | nt
CC(=O)Nc1ccc(/C=C(\C#N)C(=O)NC2CCCCC2C)cc1 (stereo unspecified) | 19.5 | -4.4 | 2.8 | -20.3 | 8.1
Cc1cccc(-c2ccc3ncnc(NCc4cccnc4)c3c2)c1 | 5.6 | 0.0 | 3.9 | -17.4 | 14.5
C[C@@H]1CN([C@@H](C)CO)C(=O)CCCn2nncc2CO[C@H]1CN(C)C(=O)Nc1ccc(-c2cccs2)cc1 | -25.8 | -7.1 | 84.4* | 12.4 | -1.1
Cc1ccccc1NC(=O)c1ccc([N+](=O)[O-])o1 | 7.1 | 30.0 | 22.9 | -9.7 | -1.1
COc1cc(OC)c2c(-c3cccc(-c4ccc(C#N)cc4)c3)cc(=O)oc2c1 | -3.4 | 1.8 | -24.7 | -0.1 | 56.1*
